Assay outcomes from PubChem.
In the library only some 10% were active in any assay of this set; here they are far more common.
SW480 rereplic: induces DNA re-replication in SW480 colon adenocarcinoma cells; Potency, µM (series often up to 46.1 µM), for the others: at the top dose re-replication activation, actives largely listed as activators; 340,000 compounds, 1.8% hits; SW480 DNA re-replication, Hoechst DNA content imaging, 48 h; AID 624297; further: % of control where 0% means no effect; nearly all actives have a fitted effect of over 55% in size
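Quantitative HTS format with DMSO vehicle controls; 48 hr drug incubation at 37 C, then 40 min Hoechst staining and scanning imager measurement at 405 nm excitation.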
MCF10A rerep: inducers of DNA re-replication in MCF 10A breast cells | MCF 10A DNA re-replication, Hoechst nuclear intensity, 48 h | Potency, µM (series often up to 46.1 µM), for inactives: top-dose activity, positive = re-replication, most hits filed as activators | 350,000 compounds, 2.9% hits | AID 624296; further: % of control where 0% means no effect; nearly all actives have a fitted effect of over 50% in size
VP16 counter: inhibits Gal4-VP16 luciferase reporter, ROR gamma counter-screen. Potency, µM (titrated, usually from 53.6 µM), inactives show at the highest dose activity, negative = inhibition, actives largely listed as inhibitors. Drosophila S2 Gal4-VP16 UAS-luciferase, luminescence, 20 h. 310,000 compounds, 3.5% hits;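 further: Gal4-VP16 expression switched on by copper sulfate through the metallothionein promoter; on the % scale 0 is the no-effect control and ±100 the full control effect; nearly all actives have a fitted effect of over 50% in size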
ELG1 repair inh: blocks ELG1-dependent DNA repair in HEK293T cells; HEK293T ELG1-luciferase reporter, luminescence, 16 h; DNA damage induced by 5-fluorouridine; Potency, µM (highest dose often 46.1 µM), without a hit: at the top dose activity change, negative = inhibition, hits mostly inhibitors; 330,000 compounds, 2.3% hits; AID 504467; further: on the % scale 0 is the no-effect control and ±100 the full control effect; nearly all actives have a fitted effect of over 55% in size
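Overnight (16 hr) co-exposure of 2,000 cells/well to 5-fluorouridine and compound at 37 °C preceded detection. Luciferase was quantified via ONE-Glo luminescence; loss of signal denotes inhibition.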
RORgamma inh: blocks mouse ROR gamma transcriptional activity | Drosophila S2 Gal4-RORgamma UAS-luciferase reporter, 20 h | Potency, µM (titrated, usually from 53.6 µM), without a hit: top-dose activity change, negative = inhibition, most hits filed as inhibitors | 310,000 compounds, 5.4% hits | AID 2551; further: on the % scale 0 is the no-effect control and ±100 the full control effect; nearly all actives have a fitted effect of over 60% in size
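Using a luciferase readout, inhibitors were identified by reduced reporter activity in Drosophila cells coexpressing a copper-inducible Gal4–ROR gamma fusion and UAS-driven Photinus luciferase, incubated 20 hr after 700 uM copper sulfate.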
ELG1 FLuc counter: luciferase inhibition in cell-free luciferin readout for ELG1 hits. Potency, µM (top dose mostly 46.1 µM), for the others: top-dose activity change, negative = inhibition, actives largely listed as inhibitors. shares compounds with ELG1 repair inh. 350 compounds, 3% hits. cell-free firefly luciferase luminescence counter-screen, ViewLux. AID 624247; further: on the % scale 0 is the no-effect control and ±100 the full control effect
ELG1 Luc conf: human ELG1 repair inhibition, luciferase-tagged ELG1 confirmation | shares compounds with ELG1 repair inh | HEK293T ELG1-luciferase levels, luminescence; cells co-treated with 5-fluorouridine | Potency, µM (highest dose often 46.1 µM), inactives show at the top dose activity change, negative = inhibition, usual class: inhibitors | 670 compounds, 68% hits; further: on the % scale 0 is the no-effect control and ±100 the full control effect; nearly all actives have a fitted effect of over 55% in size
ELG1 MMS Luc: MMS-stimulated human ELG1 repair inhibition, confirmed | Potency, µM (highest dose often 46.1 µM), for inactives: at the highest dose activity change, negative = inhibition, most hits filed as inhibitors | 670 compounds, 53% hits | HEK293T luciferase-tagged ELG1 level, MMS stimulated | shares compounds with ELG1 repair inh; further: on the % scale 0 is the no-effect control and ±100 the full control effect; nearly all actives have a fitted effect of over 60% in size
ELG1 5-FU: confirmation of ELG1 repair inhibitors: viability with 5FU | cell viability with 5-FU, ELG1-dependent repair | Potency, µM (series often up to 46.1 µM), for the others: at the highest dose activity change, negative = viability loss, most hits filed as cytotoxic | shares compounds with ELG1 repair inh | AID 624250 | 670 tested, under 10 active;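 further: ELG1-luc HEK293T cells cotreated with 5-fluorouridine at 10 µM final; viability measured 16 h after compound addition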
ELG1 MMS viab: confirmation of ELG1 repair inhibitors: viability with MMS; shares compounds with ELG1 repair inh; Cell viability with MMS, ELG1-dependent DNA repair; Potency, µM (series often up to 46.1 µM), for inactives: top-dose activity change, negative = viability loss, usual class: cytotoxic; 670 compounds, 33% hits;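 further: ELG1-luc HEK293T cells co-treated with 10 µM MMS; viability read 16 h after compound addition; on the % scale 0 is the no-effect control and ±100 the full control effect; nearly all actives have a fitted effect of over 60% in size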
ELG1 unstim viab: unstimulated viability counter-screen for ELG1 repair hits. shares compounds with ELG1 repair inh. cell viability counter-screen, unstimulated, luminescence. Potency, µM (titrated, usually from 45.9 µM), inactives show top-dose activity change, negative = loss of viability, most hits filed as cytotoxic. 900 compounds, 8% hits. AID 624252;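 further: compound exposure lasted 16 hours before reading; on the % scale 0 is the no-effect control and ±100 the full control effect; nearly all actives have a fitted effect of over 55% in size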
FLuc enzyme: firefly luciferase inhibition counter-screen; shares compounds with ELG1 repair inh; purified firefly luciferase, luminescence counter-screen; Potency, µM (highest dose often 57.5 µM), for inactives: at the top dose activity, negative = inhibition, most hits filed as inhibitors; 350 compounds, 10% hits; AID 624253; further: on the % scale 0 is the no-effect control and ±100 the full control effect
* marks the source's active call; other numbers are inactive results; u = inconclusive; x = no result shown; [ ] = another dose, or the depositor's remark. The call rests on the fitted dose curve; in most records, active means well fitted curve in the direction sought with a large enough effect; inconclusive means small, poorly fitted or top-dose-only effect, or another doubt; inactive means no such curve, though single readings can be large; an effect the other way counts as inactive or inconclusive. Potency means the concentration at half of the fitted maximal effect.

SMILES | SW480 rereplic | MCF10A rerep | VP16 counter | ELG1 repair inh | RORgamma inh | ELG1 FLuc counter | ELG1 Luc conf | ELG1 MMS Luc | ELG1 5-FU | ELG1 MMS viab | ELG1 unstim viab | FLuc enzyme
CCc1nnc(NC(=O)c2ccc(S(=O)(=O)N3CCc4ccccc4C3)cc2)s1 | 0% | 1% | -7% | 1% | -13% | x | x | x | x | x | x | x
CCOC(=O)N1CCN(C(=O)CSCC(=O)Nc2nc(-c3ccc(-c4ccccc4)cc3)cs2)CC1 | 2% | 13% | 6.3µM* | 10µM* | u | -9% | x | x | x | x | 16µM* | u
CN(C)N=Nc1ccc(/C=C2\C=Cc3ccccc32)cc1 | x | x | x | x | x | x | x | x | x | x | -2% | x
CCOC(=O)c1sc(N(Cc2ccccc2)C(=O)COC(=O)c2ccc(O)cc2)nc1C | u | 9.2µM* | u | 1.3µM* | u | x | 2µM* | 0.71µM* | -15% | 0.79µM* | u | x
CC1CCN(c2nc(-c3cccnc3)nc3scc(-c4ccccc4)c23)CC1 | 3% | u | u | 15% | 46% | x | x | x | x | x | x | x
O=C(Nc1ccc(Cl)cc1)/C(=C/c1cccc(O)c1)c1nc2ccccc2s1 | 21µM* | 4.1µM* | 20µM* | 26µM* | 11µM* | x | x | x | x | x | x | x
CNC(=S)N(Cc1cccs1)Cc1cc2cc(OC)ccc2[nH]c1=O | x | 3% | 5% | u | 39% | x | x | x | x | x | x | x
C=CC[C@@H](CC(=O)N[C@H](CO)Cc1ccccc1)C(=O)NC[C@H](OC(=O)[C@@H](CC=C)Cc1ccc(F)cc1)c1ccccc1 | 1% | 0% | x | 4.6µM* | x | x | u | 10µM* | u | 3% | -4% | x
CC(=O)OC[C@@H]1O[C@@H](O/N=C2/C[C@@H](O)[C@@H](O)[C@@H]3[C@@H]4C(=O)N(C(C)(C)C)C(=O)[C@H]4CC[C@H]23)[C@H](OC(C)=O)[C@H](OC(C)=O)[C@@H]1OC(C)=O | x | x | -1%[10 µM] | x | 5%[10 µM] | x | x | x | x | x | x | x
COc1ccc(OCc2nnc(SCC(=O)c3ccccc3)o2)cc1 | u | u | 9% | 6% | -2% | x | x | x | x | x | x | x
O=C(NCc1ccccc1)C1CCC(=O)N(CC2CCCCC2)C1 (configuration not stated) | -1% | 2% | 0% | 12% | 8% | x | x | x | x | x | x | x
Cc1cccn2c(CNCC3(c4ccccc4)CCCC3)c(C(=O)N3CCOCC3)nc12 | 0% | 34% | 4% | 2.9µM* | -6% | x | u | 13µM* | -9% | 25µM* | u | x
O=C(C1=C[C@H](c2ccc3c(c2)OCO3)C[C@H](OCCCCO)O1)N1CCN(Cc2ccccc2)CC1 | 8% | -1% | u | 8% | u | -4% | -35% | u | -1% | u | -6% | -6%
CC1=C(C(=O)OCc2ccc3c(c2)OCO3)C(c2ccc(Cl)cc2)NC(=O)N1 (configuration not stated) | 7% | u | -26% | 0.23µM* | -17% | u | 0.2µM* | 0.89µM* | 11% | u | u | 3%
CC1(C)[C@@H](OC(=O)CCC(=O)O)CC[C@@]2(C)[C@H]1CC[C@@]1(C)[C@H]2C(=O)C=C2[C@H]3C[C@](C)(C(=O)O)CC[C@]3(C)CC[C@@]21C | -2%[20.6 µM] | 9%[20.6 µM] | 3%[17 µM] | x | 5%[2.98 µM] | x | x | x | x | x | x | x
CNC(=O)c1cc(-c2cccs2)on1 | x | x | x | x | x | x | x | x | x | x | -6% | x
O=C(/C=C/c1ccc(S(=O)(=O)N2CCOCC2)cc1)N1CCN(c2ccc(F)cc2)CC1 | -12% | -1% | u | 2.3µM* | u | 0% | -28% | 7.1µM* | -5% | u | u | -15%
C#Cc1ccc([C@H]2C=C(C(=O)N3CCN(Cc4ccc5c(c4)OCO5)CC3)O[C@@H](OCc3ccc(CO)cc3)C2)cc1 | u | 26µM* | -11% | 1.6µM* | 17% | -7% | 5.6µM* | u | u | u | -3% | -1%
O=C1NC(=O)C2(CCc3ccccc32)N1 (configuration not stated) | 4% | -3% | -12% | 3% | -1% | x | x | x | x | x | x | x
CC1CCCC(C)N1C(=O)COC(=O)c1cncc(Br)c1 (configuration not stated) | -7% | -5% | x | 0% | x | x | x | x | x | x | x | x
S=C(Nc1ccc(Br)cc1Cl)N1CCCC1 | -2% | 0% | 15% | -8% | u | x | x | x | x | x | x | x
O=C(c1ccc(Cl)c(S(=O)(=O)N2CCOCC2)c1)N1CCN(c2ccccc2)CC1 | 1% | u | -10% | 0.082µM* | 16% | 48% | u | -2% | -7% | -17% | u | -7%
CCOc1ccc2nc(N3C(=O)/C(=C/c4ccc(Cl)cc4)NC3=S)sc2c1 | 1% | -1% | 1.6µM* | 13% | 1.1µM* | x | x | x | x | x | x | x
[N-]=[N+]=Nc1nc2c(N)ncnc2n1C1OC(CO)C(O)C1O (configuration not stated) | x | x | -7% | x | -33% | x | 3.5µM* | 4µM* | u | u | 7.9µM* | x
O=C(Nc1cccc(F)c1)N1CCC2(CC1)CCN(C(=O)c1ccncc1)CC2 | x | x | 5% | x | 3% | x | x | x | x | x | x | x
O=C(Nc1ccccc1)c1nc[nH]c1C(=O)NCCNC(=O)c1[nH]cnc1C(=O)Nc1ccccc1 | 6% | u | x | 2.3µM* | x | x | 5µM* | 4.4µM* | -1% | u | 16µM* | x
COc1cccc(/C=C2\SC(=S)N(CC(=O)N(C)C3CCS(=O)(=O)C3)C2=O)c1 (configuration not stated) | u | u | 1% | 0% | -44% | x | x | x | x | x | x | x
CC(=O)NC1C(=O)N=C(SCC(=O)Nc2ccc(C(F)(F)F)cc2Cl)NC1=O (configuration not stated) | -51% | 4% | 1% | -3% | -6% | x | x | x | x | x | x | x
